Measurements taken from PubChem BioAssay (NCATS).
Where “and” joins values, the source holds several entries; their conditions need not be identical. Identical values can stand only once. Inconclusive results are not listed. Calls of active or inactive are those of the source. The call rests on the fitted dose curve; in most records, active means well fitted curve in the direction sought with a large enough effect; inconclusive means small, poorly fitted or top-dose-only effect, or another doubt; inactive means no such curve, though single readings can be large; an effect the other way counts as inactive or inconclusive.

Assays:
[1] = Viability qHTS for spleen associated tyrosine kinase inhibitor (SYKi) naive MV4-11 cells (AID 1963823); conditions: MV4-11 AML viability, CellTiter-Glo luminescence, 72 h; series mostly up to 45 µM; further: nearly all actives have a fitted effect of over 40% in size
In short: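 SYKi-naive MV4-11 AML cells, 500 per well, were exposed to library compounds for 72 hr at 37 C, 5% CO2. Viability was then read by CellTiter-Glo luminescence after 10 min at room temperature.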

[2] = Viability qHTS for spleen associated tyrosine kinase inhibitor (SYKi) drug resistant MV4-11 cells (AID 1963824); conditions: SYKi-resistant MV4-11 viability, CellTiter-Glo, 72 h; series mostly up to 45 µM; further: nearly all actives have a fitted effect of over 35% in size
In short: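 SYK inhibitor-resistant MV4-11 AML cells, 500 per well, added to predispensed compounds and incubated 72 hr at 37 C, 5% CO2. Viability measured by CellTiter-Glo luminescence after 10 min at room temperature.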

[3] = Quantitative highthroughput screen to assess conditional lethalithy of NOMO1 cells grown in RPMI1640 with untreated serum (RPMI+s) (AID 1963876); conditions: NOMO1 AML cells in RPMI+serum, CellTiter-Glo viability, 48 h; series mostly up to 45.8 µM; further: nearly all actives have a fitted effect of over 35% in size;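 on Viability: 100% = DMSO wells and 0% = empty wells without cells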
In short: (§1)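 Each medium arm—HPLM with 10% dialyzed FBS, or RPMI1640 with 5 mM glucose and 10% untreated or dialyzed FBS—was screened against an 11-point, 3-fold compound titration for 48 h at 37 °C, with CellTiter-Glo luminescence as endpoint.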

[4] = Quantitative highthroughput screen to assess conditional lethalithy of NOMO1 cells grown in RPMI1640 with dialyzed fetal bovine serum (RPMI+ds) (AID 1963877); conditions: NOMO1 in RPMI+dialyzed FBS viability, ATP luminescence, 48 h; series mostly up to 45.8 µM; further: nearly all actives have a fitted effect of over 30% in size;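 on Viability: 100% = DMSO control wells and 0% = empty wells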
In short: as §1

[5] = Quantitative highthroughput screen to assess conditional lethalithy of NOMO1 cells grown in Human Plasma-Like Medium with dialyzed fetal bovine serum (HPLM+ds) (AID 1963878); conditions: NOMO1 AML cells in HPLM+ds, CellTiter-Glo viability, 48 h; series mostly up to 45.8 µM; further: nearly all actives have a fitted effect of over 35% in size;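 on Viability: 100% = DMSO wells and 0% = empty wells on each plate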
In short: as §1

[6] = Quantitative highthroughput screen to assess conditional lethalithy of P12 Ichikawa cells grown in Human Plasma-Like Medium with dialyzed fetal bovine serum (HPLM+ds) (AID 1963879); conditions: ATP luminescence, 48 h; Potency: viability; series mostly up to 45.8 µM; further: nearly all actives have a fitted effect of over 35% in size
In short: as §1

[7] = Quantitative highthroughput screen to assess conditional lethalithy of P12 Ichikawa cells grown in RPMI1640 with dialyzed fetal bovine serum (RPMI+ds) (AID 1963880); conditions: ATP luminescence, 48 h; Potency: P12-Ichikawa viability; series mostly up to 45.8 µM; further: nearly all actives have a fitted effect of over 35% in size;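 on Viability: 100% = DMSO wells and 0% = empty wells on each plate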
In short: as §1

[8] = Quantitative highthroughput screen to assess conditional lethalithy of P12 Ichikawa cells grown in RPMI1640 with untreated serum (RPMI+s) (AID 1963881); conditions: ATP luminescence, 48 h; Potency: viability; series mostly up to 45.8 µM; further: nearly all actives have a fitted effect of over 35% in size;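 on Viability: 100% = DMSO wells and 0% = empty wells without cells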
In short: as §1

[9] = Quantitative highthroughput screen to assess conditional lethalithy of SEM cells grown in Human Plasma-Like Medium with dialyzed fetal bovine serum (HPLM+ds) (AID 1963882); conditions: SEM B-ALL cells in HPLM+ds, CellTiter-Glo viability, 48 h; series mostly up to 45.8 µM; further: nearly all actives have a fitted effect of over 35% in size
In short: as §1

[10] = Quantitative highthroughput screen to assess conditional lethalithy of SEM cells grown in RPMI1640 with unreated serum (RPMI+s) (AID 1963883); conditions: SEM B-ALL cells, CellTiter-Glo viability, 48 h; series mostly up to 45.8 µM; further: nearly all actives have a fitted effect of over 35% in size;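 on Viability: 100% = DMSO wells and 0% = empty wells without cells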
In short: as §1

[11] = Quantitative highthroughput screen to assess conditional lethalithy of SEM cells grown in RPMI1640 with dialyzed fetal bovine serum (RPMI+ds) (AID 1963884); conditions: SEM B-ALL cells, RPMI+dialyzed FBS, CellTiter-Glo viability, 48 h; series mostly up to 45.8 µM; further: nearly all actives have a fitted effect of over 35% in size;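 on Viability: 100% = DMSO control wells and 0% = empty wells without cells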
In short: as §1

[12] = Cellular viability qHTS for adrenocortical cancer (ACC) cell line SW-13 (AID 1963989); conditions: SW-13 ACC cells viability, CellTiter-Glo, 48 h; activity (max response): hits give low values; further: nearly all actives have a fitted effect of over 65% in size;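 on activity (max response): cells grown in serum-free medium with ITS supplement; on the % scale 0 is the no-effect control and ±100 the full control effect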
In short: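 48 h treatment, SW-13 in ITS/DMEM serum-free; doses up to 46 uM; readout CellTiter-Glo luminescence; curve fit four-parameter logistic.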

[13] = Cellular viability qHTS for adrenocortical cancer (ACC) cell line NCI-H295R (AID 1963990); conditions: CellTiter-Glo ATP luminescence, 48 h; series mostly up to 46.1 µM; further: nearly all actives have a fitted effect of over 60% in size
In short: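 Compound titrations (up to 46 uM final) are applied to NCI-H295R cultures for 48 h at 37C. Viable cell number is estimated by CellTiter-Glo signal, normalised to DMSO and doxorubicin controls.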
Potency means the concentration at half of the fitted maximal effect.

Cc1ccc(-c2ncn(-c3ccc(Nc4nccc(-c5cccc(N6CCOCC6)c5)n4)cc3)n2)cn1
inactive: activity (max response) [12] 11.5%
active: Potency [1] 2.35 µM | Potency [2] 2.35 µM | Potency [3] 372 nM | Potency [4] 372 nM | Potency [5] 296 nM | Potency [6] 296 nM | Potency [7] 372 nM | Potency [8] 296 nM | Potency [9] 235 nM | Potency [10] 118 nM | Potency [11] 148 nM

CC(C)OC(=O)C1=CN(C(=O)c2ccc(F)c(F)c2)CC(C)(C)c2c1[nH]c1ccccc21
inactive: Potency [3] | Potency [4] | Potency [5] | Potency [6] | Potency [7] | Potency [8] | Potency [9] | Potency [10] | Potency [11] | activity (max response) [12] -5.24%
active: Potency [1] 8.33 µM | Potency [2] 13.2 µM

CC(C)(C)C(=O)Oc1ccc2c(c1)nc(NC(=O)c1cccc([N+](=O)[O-])c1)n2CCCO
inactive: Potency [3] | Potency [4] | Potency [5] | Potency [6] | Potency [7] | Potency [8] | Potency [9] | Potency [10] | Potency [11] | activity (max response) [12] -24.3% | Potency [13]
active: Potency [1] 4.68 µM | Potency [2] 9.34 µM

C#Cc1cccc(Nc2ncnc3cc(OC)c(OCCCCCCC(=O)NO)cc23)c1
active: Potency [1] 291 nM and 372 nM | Potency [2] 231 nM and 296 nM | Potency [3] 1050 nM | Potency [4] 662 nM | Potency [5] 372 nM | Potency [6] 235 nM | Potency [7] 166 nM | Potency [8] 235 nM | Potency [9] 296 nM | Potency [10] 209 nM | Potency [11] 209 nM | Potency [12] 1780 nM | Potency [13] 2000 nM

CCC(=O)N1CCN(c2ccc(-n3c(=O)ccc4cnc5ccc(-c6cnc7ccccc7c6)cc5c43)cc2C(F)(F)F)CC1
active: Potency [1] 42.2 nM and 36.2 nM | Potency [2] 59.6 nM and 102 nM | Potency [3] 132 nM

COc1ccc(Cn2ccc3ccc(C(=O)NO)cc32)cc1
inactive: Potency [3]
active: Potency [1] 14.8 µM | Potency [2] 20.6 µM and 18.6 µM

Nc1ccccc1NC(=O)c1ccc(CNc2nccc(-c3cccnc3)n2)cc1
active: Potency [1] 0.291 µM | Potency [2] 0.231 µM | Potency [3] 2640 nM | Potency [4] 2350 nM | Potency [5] 2350 nM | Potency [6] 2090 nM | Potency [7] 2350 nM | Potency [8] 2090 nM | Potency [9] 743 nM | Potency [10] 833 nM | Potency [11] 662 nM | Potency [12] 3980 nM | Potency [13] 355 nM

CCOc1cc2c(c(F)c1OCC)C(=N)N(CC(=O)c1cc(N3CCOCC3)c(OC)c(C(C)(C)C)c1)C2
active: Potency [1] 9.2 µM | Potency [2] 18.4 µM and 4.68 µM
inactive: Potency [3] | Potency [4] | Potency [5] | Potency [6] | Potency [7] | Potency [8]

CN(C)c1nc(N(C)C)nc(N(C)C)n1
inactive: Potency [1] | Potency [2] | Potency [3] | Potency [4] | Potency [5] | Potency [6] | Potency [7] | Potency [8] | Potency [9] | Potency [10] | Potency [11] | activity (max response) [12] -1.75% and -4.21%

C[C@H](O)[C@H](O)/C=C/c1cccc(O)c1CO
inactive: Potency [1]
active: Potency [2] 0.0092 µM

NC(=O)c1noc([C@H](CCCC2CCCCC2)CC(=O)NO)n1
active: Potency [1] 8.2 µM | Potency [2] 4.17 µM | Potency [3] 16600 nM | Potency [4] 23500 nM | Potency [5] 18700 nM | Potency [6] 23500 nM | Potency [7] 18700 nM | Potency [8] 18700 nM | Potency [9] 18700 nM | Potency [10] 16600 nM | Potency [11] 18700 nM

COc1cc(Nc2cnc(C#N)c(O[C@H](C)CN(C)C)n2)ncc1-c1cnn(C)c1
active: Potency [1] 0.934 µM | Potency [2] 1.32 µM

NC1CCC(N[C@@H]2C[C@H]2c2ccccc2)CC1 (stereo partly drawn)
inactive: Potency [1] | Potency [2] | Potency [3] | Potency [4] | Potency [5] | Potency [6] | Potency [7] | Potency [8] | Potency [9] | Potency [10] | Potency [11] | activity (max response) [12] -23.4%

CCN1C[C@H](C)n2c(c(O)c3c(=O)n(Cc4ccc(F)c(Cl)c4)nc(C(=O)NC)c32)C1=O
inactive: Potency [1] | Potency [2] | Potency [6] | Potency [7] | Potency [8] | Potency [9] | Potency [10] | Potency [11]
active: Potency [3] 23500 nM | Potency [4] 16600 nM | Potency [5] 16600 nM

Cc1nc(N)ncc1-c1nc(N2CCOCC2)c2sc(C(C)(C)O)cc2n1
active: Potency [1] 2.59 µM and 3.32 µM | Potency [2] 3.66 µM and 5.9 µM | Potency [3] 209 nM | Potency [4] 332 nM | Potency [5] 37.2 nM | Potency [6] 83.3 nM | Potency [7] 372 nM | Potency [8] 372 nM | Potency [9] 148 nM | Potency [10] 33.2 nM | Potency [11] 74.3 nM
